One molecule from the supplement of paper PMC8728848 can be followed below.

The entries come from a sample that favours the strongest signals as a whole.

What all share (experiment): glycan array binding signal (z-score within array); higher = stronger binding
Conditions in all cases: glycan notation: IUPAC condensed, linker removed

One assay has as its target Fuc(a1-2)Gal. In short, it runs like this: (§1)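 Glycan array data came from 3228 arrays in the Consortium for Functional Glycomics database, and only arrays with an available protein sequence were kept. Glycan names were put into IUPAC-condensed notation, and columns mapping to the same glycan were averaged. The binding signal is a within-array Z-score, averaged across arrays of one protein sequence run at different concentrations or buffers and across linkers. A negative Z-score can be read as non-binding.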

Assay [1] deals with Fuc(a1-2)Gal(b1-3)GalNAc(a1-3)[Fuc(a1-2)]Gal(b1-4)Glc. In short, it runs like this: as §1
Assay [2] addresses Fuc(a1-2)[Gal(a1-3)]Gal(b1-4)GlcNAc(b1-3)[Fuc(a1-2)[Gal(a1-3)]Gal(b1-4)GlcNAc(b1-6)]GalNAc. An outline of the steps:
as §1

Assay [3] has as its target Fuc(a1-2)[Gal(a1-3)]Gal(b1-4)[Fuc(a1-3)]GlcNAc(b1-3)GalNAc. In short, it runs like this: as §1
The target in assay [4] is Fuc(a1-2)[GalNAc(a1-3)]Gal(b1-3)GlcNAc(b1-6)GalNAc. An outline of the steps: as §1
Assay [5] concerns the target Fuc(a1-2)[GalNAc(a1-3)]Gal(b1-4)GlcNAc(b1-3)Gal(b1-4)GlcNAc(b1-3)Gal(b1-4)GlcNAc. In short, it runs like this: as §1
Assay [6] has as its target Fuc(a1-3)[Gal(b1-4)]GlcNAc(b1-6)GalNAc. In short, it runs like this:
as §1

In assay [7] the target is Fuc(a1-3)[GalNAc(b1-4)]GlcNAc6S. In short, it runs like this: as §1
Another assay concerns the target Gal(a1-4)Gal(b1-4)Glc. An outline of the steps: as §1
The target of the next assay is Gal(b1-3)Gal(b1-4)GlcNAc. An outline of the steps: as §1
The target of assay [8] is Gal(b1-3)GlcNAc(b1-3)Gal(b1-4)GlcNAc(b1-2)[Gal(b1-3)GlcNAc(b1-3)Gal(b1-4)GlcNAc(b1-6)]Man(a1-6)[Gal(b1-3)GlcNAc(b1-3)Gal(b1-4)GlcNAc(b1-2)Man(a1-3)]Man(b1-4)GlcNAc(b1-4)[Fuc(a1-6)]GlcNAc. In short, it runs like this:
as §1

Assay [9] deals with Gal(b1-3)GlcNAc(b1-3)Gal(b1-4)GlcNAc(b1-3)Gal(b1-4)GlcNAc(b1-2)[Gal(b1-3)GlcNAc(b1-3)Gal(b1-4)GlcNAc(b1-3)Gal(b1-4)GlcNAc(b1-6)]Man(a1-6)[Gal(b1-3)GlcNAc(b1-3)Gal(b1-4)GlcNAc(b1-3)Gal(b1-4)GlcNAc(b1-2)Man(a1-3)]Man(b1-4)GlcNAc(b1-4)[Fuc(a1-6)]GlcNAc. In short, it runs like this:
as §1

Assay [10] concerns the target Gal(b1-4)GlcNAc(b1-2)Man(a1-3)[Gal(b1-4)GlcNAc(b1-2)Man(a1-6)]Man(b1-4)GlcNAc(b1-4)GlcNAc. An outline of the steps:
as §1

In assay [11] the target is Gal(b1-4)GlcNAc(b1-2)[Gal(b1-4)GlcNAc(b1-4)]Man(a1-3)[Gal(b1-4)GlcNAc(b1-2)Man(a1-6)]Man(b1-4)GlcNAc(b1-4)GlcNAc. An outline of the steps:
as §1

Assay [12] addresses Gal(b1-4)GlcNAc(b1-3)Gal(b1-4)GlcNAc(b1-2)[Gal(b1-4)GlcNAc(b1-3)Gal(b1-4)GlcNAc(b1-6)]Man(a1-6)[Gal(b1-4)GlcNAc(b1-3)Gal(b1-4)GlcNAc(b1-2)Man(a1-3)]Man(b1-4)GlcNAc(b1-4)[Fuc(a1-6)]GlcNAc. An outline of the steps: as §1
The target in assay [13] is Gal(b1-4)GlcNAc(b1-3)Gal(b1-4)GlcNAc(b1-3)Gal(b1-4)GlcNAc(b1-2)[Gal(b1-4)GlcNAc(b1-3)Gal(b1-4)GlcNAc(b1-3)Gal(b1-4)GlcNAc(b1-6)]Man(a1-6)[Gal(b1-4)GlcNAc(b1-3)Gal(b1-4)GlcNAc(b1-3)Gal(b1-4)GlcNAc(b1-2)Man(a1-3)]Man(b1-4)GlcNAc(b1-4)[Fuc(a1-6)]GlcNAc. In short, it runs like this: as §1
For assay [14], the target named is Gal(b1-4)GlcNAc(b1-3)Gal(b1-4)GlcNAc(b1-3)Gal(b1-4)GlcNAc(b1-3)Gal(b1-4)GlcNAc(b1-2)Man(a1-3)[Gal(b1-4)GlcNAc(b1-3)Gal(b1-4)GlcNAc(b1-3)Gal(b1-4)GlcNAc(b1-3)Gal(b1-4)GlcNAc(b1-2)Man(a1-6)]Man(b1-4)GlcNAc(b1-4)GlcNAc. In short, it runs like this: as §1
Assay [15] has as its target Gal(b1-4)GlcNAc(b1-3)Gal(b1-4)GlcNAc(b1-3)Gal(b1-4)GlcNAc(b1-3)Gal(b1-4)GlcNAc(b1-2)Man(a1-3)[Gal(b1-4)GlcNAc(b1-3)Gal(b1-4)GlcNAc(b1-3)Gal(b1-4)GlcNAc(b1-3)Gal(b1-4)GlcNAc(b1-2)Man(a1-6)]Man(b1-4)GlcNAc(b1-4)[Fuc(a1-6)]GlcNAc. An outline of the steps: as §1
In assay [16] the target is Gal(b1-4)GlcNAc(b1-3)Gal(b1-4)GlcNAc(b1-3)Gal(b1-4)GlcNAc(b1-3)Gal(b1-4)GlcNAc(b1-2)[Gal(b1-4)GlcNAc(b1-3)Gal(b1-4)GlcNAc(b1-3)Gal(b1-4)GlcNAc(b1-3)Gal(b1-4)GlcNAc(b1-6)]Man(a1-6)[Gal(b1-4)GlcNAc(b1-3)Gal(b1-4)GlcNAc(b1-3)Gal(b1-4)GlcNAc(b1-3)Gal(b1-4)GlcNAc(b1-2)Man(a1-3)]Man(b1-4)GlcNAc(b1-4)[Fuc(a1-6)]GlcNAc. In short, it runs like this:
as §1

Assay [17] concerns the target Gal(b1-4)GlcNAc(b1-3)Gal(b1-4)GlcNAc(b1-3)Gal(b1-4)GlcNAc(b1-3)Gal(b1-4)GlcNAc(b1-3)Gal(b1-4)GlcNAc(b1-2)Man(a1-3)[Gal(b1-4)GlcNAc(b1-3)Gal(b1-4)GlcNAc(b1-3)Gal(b1-4)GlcNAc(b1-3)Gal(b1-4)GlcNAc(b1-3)Gal(b1-4)GlcNAc(b1-2)Man(a1-6)]Man(b1-4)GlcNAc(b1-4)GlcNAc. In short, it runs like this: as §1
For assay [18], the target named is Gal(b1-4)GlcNAc(b1-3)Gal(b1-4)GlcNAc(b1-3)Gal(b1-4)GlcNAc(b1-3)Gal(b1-4)GlcNAc(b1-3)Gal(b1-4)GlcNAc(b1-2)Man(a1-3)[Gal(b1-4)GlcNAc(b1-3)Gal(b1-4)GlcNAc(b1-3)Gal(b1-4)GlcNAc(b1-3)Gal(b1-4)GlcNAc(b1-3)Gal(b1-4)GlcNAc(b1-2)Man(a1-6)]Man(b1-4)GlcNAc(b1-4)[Fuc(a1-6)]GlcNAc. An outline of the steps: as §1
Assay [19] concerns the target Gal(b1-4)GlcNAc(b1-3)Gal(b1-4)GlcNAc(b1-3)Gal(b1-4)GlcNAc(b1-3)Gal(b1-4)GlcNAc(b1-3)Gal(b1-4)GlcNAc(b1-2)[Gal(b1-4)GlcNAc(b1-3)Gal(b1-4)GlcNAc(b1-3)Gal(b1-4)GlcNAc(b1-3)Gal(b1-4)GlcNAc(b1-3)Gal(b1-4)GlcNAc(b1-6)]Man(a1-6)[Gal(b1-4)GlcNAc(b1-3)Gal(b1-4)GlcNAc(b1-3)Gal(b1-4)GlcNAc(b1-3)Gal(b1-4)GlcNAc(b1-3)Gal(b1-4)GlcNAc(b1-2)Man(a1-3)]Man(b1-4)GlcNAc(b1-4)[Fuc(a1-6)]GlcNAc. An outline of the steps: as §1

B1: rCnSL-A (Clitocybe nebularis) (protein)
chain: VNPNLPGPNDVFVGFRGTNNIVGAIYEKDGIKDTPLNNGADAEMGPGSYITDGLFTARIFASGSAGNNPGTTATVCKIYASGVQWRGAPKGYIPVAYFGNGPTAEQRRQTYLRTLGLPGTAIRFGNLNTNPGQGPTAPRQMVVPPGPLRSLLKASCFPAADTRLPQTLHYFEKRVDWNIITAADSQTWGH
Turning to B1, the “glycan array binding signal (z-score)” value in the assay with Fuc(a1-2)Gal is -0.225; in [1] it was -0.137; in assay [2] it was -0.176; in assay [3] it was -0.339; in [4], -0.306; in assay [5], -0.002. In addition, the “glycan array binding signal (z-score)” value in assay [6] was -0.093; in assay [7], -0.255; with Gal(a1-4)Gal(b1-4)Glc, -0.211; with Gal(b1-3)Gal(b1-4)GlcNAc, -0.132; in [8], 1.95; in assay [9] it was 3.37. For the same molecule, the “glycan array binding signal (z-score)” value is -0.203 in assay [10]; 2.67 in assay [11]; 3.11 in assay [12]; 5.46 in assay [13]; 8.55 in [14]; 2.68 in [15]. Besides, the “glycan array binding signal (z-score)” value was 10.3 in assay [16], 2.36 in assay [17], 5.05 in assay [18] and 13.6 in assay [19].
